Methyltransferases = Primary Screen for Target Class Profiling of Small Molecule Inhibitors of Methyltransferases; purified enzyme, MTase-Glo SAH luminescence; active compounds read low; calls only at 40 µM; 3.9% of 25,000 active; AID 1745853, 2022; call rule not given here
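Each enzyme was assayed with SAM and its substrate. SAH formation detected by MTase-Glo luminescence; single-point 40 uM screen[…].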
Calls only; . = inactive; + = active, no number; ! = not active in a repeat. This is one part of a sample in which hits are shown more often than they occur.

SMILES	Methyltransferases
Cc1ccc(NC(=O)CN(C)S(=O)(=O)c2ccc3[nH]c4c(c3c2)CCCC4)cc1C	.
CC1(C)[C@H]2CC[C@@H](CNC(=O)c3ccc4ccccc4n3)[C@@H]1C2	.
Cc1ccc(CNC(=O)C2(C)Cn3cnc(C(=O)NCc4cccc(C)c4)c3C(=O)N2C2CC2)cc1 (configuration not stated)	.
CCCn1c(=O)c2cc(Cl)ccc2n2c(SCC(=O)Nc3ccc(C)cc3)nnc12	.
O=C(Cc1ccc(-c2ccccc2)cc1)NC1CCC1	.
COc1ccccc1NC(=O)N1CCn2cccc2C1C (configuration not stated)	.
O=C(CCc1nnc2n(Cc3ccc(Cl)cc3)c(=O)c3ccccc3n12)NC1CC1	.
O=C(O)CCNS(=O)(=O)c1ccc2[nH]c(=O)[nH]c2c1	.
O=S(=O)(c1ccccc1)c1nnn2c1nc(NC1CCN(Cc3ccccc3)CC1)c1ccccc12	.
CCCn1c(=O)c2ccc(C(=O)NC(C)CC)cc2n2c(SCC(=O)c3ccc(C)cc3)nnc12 (configuration not stated)	.
CCCn1c(=O)c2ccc(C(=O)NC3CCCC3)cc2n2c(SCC(=O)c3ccccc3)nnc12	.
CCC(C(=O)NCc1cccc(Cl)c1)n1ccc2cc(S(=O)(=O)N3CCCCC3)ccc21 (configuration not stated)	.
Cc1cc(-c2cc(OC(=O)c3ccccc3)ccc2Cl)cc2nnc(Nc3ccc(OCCN4CCCC4)cc3)nc12	.
CCCN1C(=O)c2cc(C(=O)N3CCN(c4ccccc4)CC3)nn2CC1(C)C(=O)NC1CCCC1 (configuration not stated)	.
Cc1ccc(Cl)cc1N1C(=O)c2cc3sccc3n2CC1(C)C(=O)NC1CCCC(C)C1C (configuration not stated)	.
CCCn1c(=O)c2ccccc2n2c(SCC(=O)Nc3cc(OC)cc(OC)c3)nnc12	.
CCn1c(=O)n(CC)c2cc(S(=O)(=O)Nc3ccccc3)ccc21	.
C=C1C(=O)OC2CC(C)C(CCC(C)O)=CCC12 (configuration not stated)	+
CCCn1c(=O)c2ccccc2n2c(=O)n(CC(=O)Nc3cc(Cl)ccc3C)nc12	.
O=S(=O)(c1ccccc1)c1nnn2c1nc(NC1CCN(Cc3ccccc3)CC1)c1cc(Cl)ccc12	.
CC(C)[C@@](C)(O)[C@@H]1CN(c2nc(-c3[nH]nc4ncccc34)c(F)cc2Cl)CCN1	+
CC(C)Cn1c(=O)c2ccc(C(=O)NC(C)C)cc2n2c(=O)n(CC(N)=O)nc12	.
O=C(O)c1ccc2c(c1)nc(Nc1cccc(Cl)c1)c1ccncc12	+
CC1(C(=O)NC2CCCCCC2)Cn2c(cc3sccc32)C(=O)N1CCc1ccc(Cl)cc1 (configuration not stated)	.
CC1CCN(S(=O)(=O)c2ccc3c(ccn3CCC(=O)NC(C)c3ccccc3)c2)CC1 (configuration not stated)	.
SMILES	Methyltransferases
CC(C)OCCCNC(=O)CCc1nnc2ccc(NCc3ccccc3Cl)nn12	.
CC1(C(=O)NCC2CCCO2)Cn2c(cc3ccccc32)C(=O)N1Cc1cccc(F)c1 (configuration not stated)	.
CN(CC(=O)N(Cc1ccc(C2CCCCC2)cc1)c1ccc(C(=O)O)cc1)S(=O)(=O)c1c(F)c(F)c(F)c(F)c1F	+
CCC(C)NC(=O)c1ccc2c(=O)n(C(C)C)c3n[nH]c(=O)n3c2c1 (configuration not stated)	.
CCCN1C(=O)c2c(C(=O)NCc3ccc(OCC)cc3)ncn2CC1(C)C(=O)NCc1ccc(F)cc1 (configuration not stated)	.
CCCN1C(=O)c2c(C(=O)NCc3cc(OC)ccc3OC)ncn2CC1(C)C(=O)NCc1ccc(C)cc1 (configuration not stated)	.
CCCn1c(=O)c2ccc(C(=O)NC(C)C)cc2n2c(SCC(=O)c3ccc(C)cc3C)nnc12	.
CC(C)Oc1ccc(CN2C(=O)c3ccc(-c4ccco4)n3CC2(C)C(=O)NC2CCCCC2)cc1 (configuration not stated)	.
Cc1c(C)n(Cc2ccc(-c3ccccc3C(=O)O)cc2)c2ccc(C(=O)N[C@@H](C)c3ccc([N+](=O)[O-])cc3)cc12	+
N#Cc1ccc(COC[C@H]2O[C@@H](n3c(NCc4ccc(Cl)c(Cl)c4)nc4c(N)ncnc43)[C@H](O)[C@@H]2O)cc1	+
Cc1ccc(CCNC(=O)CCn2ccc3cc(S(=O)(=O)N4CCCCC4)ccc32)cc1	.
COc1ccc2cc3n(c2c1)CC(C)(C(=O)NC1CCCCC1)N(Cc1ccccc1)C3=O (configuration not stated)	.
CC1(C(=O)NC2CCCCCC2)Cn2c(ccc2-c2ccco2)C(=O)N1CCCN1CCOCC1 (configuration not stated)	.
CSCCC(NC(=O)c1ccccc1NC(=O)c1ccccc1)C(=O)O (configuration not stated)	.
COc1cc2nc(N3CCCCC3)nc(NC3CCN(Cc4ccccc4)CC3)c2cc1OC	+!
Cc1ccc(-c2cc3c(ccn3C)c(C(=O)NCc3cccnc3)n2)cn1	.
CC1CC(=O)C2=C(O1)OC1(C)CCC3C(C)(C)C=CC(=O)C3(C)C1C2 (configuration not stated)	+
CC(=O)N1CC[C@H](c2nc3ccc(C#N)cc3[nH]2)C1	.
CCC(C)NC(=O)c1ccc2c(=O)n(C)c3nn(CC(=O)Nc4ccc(C)cc4C)c(=O)n3c2c1 (configuration not stated)	.
COc1ccccc1CNS(=O)(=O)c1cc2c(cc1Cl)n(C)c(=O)n2C	.
O=c1[nH]c(=S)[nH]c(-c2ccccc2)c1Cc1c(O)ccc2ccccc12	+
COc1ccccc1CNC(=O)CNC(=O)C1(C)Cn2c(cc3ccccc32)C(=O)N1C (configuration not stated)	.
Cc1ccccc1N1C(=O)c2cc3occc3n2CC1(C)C(=O)NC1CCCCCCC1 (configuration not stated)	.
COC(=O)c1ncn2c1C(=O)N(c1ccc(OC)c(OC)c1)C(C)(C(=O)NCc1ccccc1)C2 (configuration not stated)	.
COC(=O)[C@H](Cc1ccc([N+](=O)[O-])cc1)NC(=O)c1cccc2ccccc12	.
SMILES	Methyltransferases
O=C(Nc1nn(Cc2ccccc2)c2cccc(N3CCOCC3)c12)C1CCC1	.
CC(C)c1ccc(NC(=O)Cn2c(=O)oc3cc(S(=O)(=O)NCc4ccccc4)ccc32)cc1	+
COc1cc2c(Nc3ccc(NC(=O)c4ccccc4)cc3)ncnc2cc1OCCCN1CCOCC1	.
CN1CCCN(C(=O)c2ccccc2F)c2ccccc21	.
CCN(CC)CCNC(=O)CCn1ccc2cc(S(=O)(=O)N3CCCCC3)ccc21	.
Cc1ccc(NC(=O)CSc2nnc3n(CC(C)C)c(=O)c4cc(F)ccc4n23)cc1	.
Nc1nc(NC2CC2)cc(-c2cccc(Cl)c2Cl)n1	+
CCCn1c(=O)c2ccc(C(=O)NC3CCCCC3)cc2n2c(=O)n(CC(=O)c3ccc(OC)cc3)nc12	.
